Experimental data: PubChem BioAssay (EPA / NIEHS)
Records with an inconclusive call do not appear. Activity calls are given as the source filed them. How the source made its calls, unless noted: active means hit-call score of the fitted dose curve at least 0.9, where 1 is the maximum; inconclusive means response in the unintended direction; inactive means score below 0.9.

Tests used:
[1] = target: Cellular tumor antigen p53 (Homo sapiens) (UniProt P04637); assay: TOX21_p53_BLA_p2_ratio: Tox21 HCT-116 p53 Agonism Beta-lactamase Assay, Ratio, Phase 2 (AID 2283592)
Chain of Cellular tumor antigen p53 (Homo sapiens) (P04637 whole entry, looked up): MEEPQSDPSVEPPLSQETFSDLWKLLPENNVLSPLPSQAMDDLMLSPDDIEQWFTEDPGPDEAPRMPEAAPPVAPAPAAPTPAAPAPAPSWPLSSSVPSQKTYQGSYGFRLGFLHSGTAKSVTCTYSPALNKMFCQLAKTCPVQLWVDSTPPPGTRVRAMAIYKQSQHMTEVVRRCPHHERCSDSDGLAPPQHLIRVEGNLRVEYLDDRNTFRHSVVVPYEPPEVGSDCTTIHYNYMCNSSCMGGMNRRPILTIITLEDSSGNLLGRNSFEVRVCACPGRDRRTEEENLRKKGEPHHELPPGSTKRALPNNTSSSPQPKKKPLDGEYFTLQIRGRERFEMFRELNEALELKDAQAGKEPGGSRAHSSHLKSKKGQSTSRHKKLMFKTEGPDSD
Outline: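 Gain-of-signal p53 agonism was scored from the beta-lactamase FRET ratio (460/530 nm, 405 nm excitation) in HCT116 cells treated 16 h at 37C, 5% CO2, with DMSO serving as negative control and baseline.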

[2] = TOX21_p53_BLA_p4_viability: Viability Assessment in the Tox21 HCT-116 p53 Agonism Beta-lactamase Assay, Phase 4 (AID 2283597);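 further: hits lower the luminescence signal meaning cytotoxicity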
Outline: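 Following a 16 h exposure at 37C, the treated HCT116 wells were first read for the FRET ratio. They were then lysed with CellTiter-Glo, and ATP luminescence was recorded after 30 min at room temperature.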

[3] = target: Cellular tumor antigen p53 (Homo sapiens) (UniProt P04637); assay: TOX21_p53_BLA_p5_ratio: Tox21 HCT-116 p53 Agonism Beta-lactamase Assay, Ratio, Phase 5 (AID 2283599)
Outline: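 Beta-lactamase reporter ratio (blue 460 nm over green 530 nm, 405 nm excitation) after 2 h CCF4-AM loading, in HCT-116 cells exposed 16 h at 37 C to compounds pinned at 217-fold dilution. Increases relative to DMSO baseline scored.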

[4] = TOX21_p53_BLA_p5_viability: Viability Assessment in the Tox21 HCT-116 p53 Agonism Beta-lactamase Assay, Phase 5 (AID 2283600)
Outline: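 After the 460/530 nm beta-lactamase measurement, the wells received an ATP-detection luciferase reagent; signal was read 30 min later at RT. Compound treatment lasted 16 h on cells pre-incubated 5 h post-seeding.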

[5] = target: Cellular tumor antigen p53 (Homo sapiens) (UniProt P04637); assay: TOX21_p53_BLA_p4_ratio: Tox21 HCT-116 p53 Agonism Beta-lactamase Assay, Ratio, Phase 4 (AID 2283601)
Outline: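 Signal is the blue/green (460nm/530nm) ratio of cleaved versus uncleaved CCF4-AM substrate, read after 2 h substrate loading. Cells were HCT116 carrying the p53-responsive beta-lactamase reporter, dosed 16 h at 37C, 5% CO2; CellTiter-Glo measured in parallel.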

[6] = CCTE_Shafer_MEA_dev_firing_rate_mean: CCTE's Neural Network Formation Assay for Mean Firing Rate, Shafer Lab (AID 2284031; active means hit-call score of the fitted dose curve at least 0.9, where 1 is the maximum; inactive means score below 0.9;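 further: AUC of well mean spike rate recorded on DIV 5 7 9 and 12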)
Outline: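 Developing rat cortical networks on MEA plates undergo 12-day compound exposure. Firing frequency, averaged across active electrodes, is integrated as area under the curve over four recording days, referenced to DMSO.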

[7] = CCTE_Shafer_MEA_dev_per_burst_spike_percent: CCTE's Neural Network Formation Assay for Percent of Spikes in a Burst, Shafer Lab (AID 2284032; active means hit-call score of the fitted dose curve at least 0.9, where 1 is the maximum; inactive means score below 0.9)
Outline: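 Rat primary cortical neurons on 16-electrode MEA wells, dosed from plating day 0 for 12 days with renewal on DIV 5 and 9; spikes-in-bursts percentage averaged over bursting electrodes, collapsed as AUC across days 5, 7, 9, 12; loss direction versus DMSO.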

[8] = CCTE_Shafer_MEA_dev_active_electrodes_number: CCTE's Neural Network Formation Assay for Number of Active Electrodes, Shafer Lab (AID 2284040)
Outline: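 Rat cortical primary cultures, 1.5 x 10^5 cells/well, PEI-coated MEA, laminin drop. Continuous exposure DIV 0–12; full media/compound change DIV 5, 9. Readout: electrodes with mean firing ≥5 spikes/min; AUC across days; loss vs DMSO.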

[9] = CCTE_Shafer_MEA_dev_burst_rate: CCTE's Neural Network Formation Assay for Burst Rate, Shafer Lab (AID 2284042; active means hit-call score of the fitted dose curve at least 0.9, where 1 is the maximum; inactive means score below 0.9)
Outline: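 Developmental network assay measuring how 12-day exposure of rat cortical neuron cultures alters bursting on extracellular MEA recordings. Values are AUC of well-mean burst rate across four recording days, relative to DMSO vehicle.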

[10] = CCTE_Shafer_MEA_dev_bursting_electrodes_number: CCTE's Neural Network Formation Assay for Number of Bursting Electrodes, Shafer Lab (AID 2284043)
Outline: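 Read-out is the per-well number of electrodes bursting at least once every 2 minutes, recorded on days 5, 7, 9 and 12 and collapsed by trapezoidal area under the curve. Cultures were primary rat cortical neurons on MEA plates, treated continuously from plating.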

[11] = CCTE_Shafer_MEA_dev_per_burst_interspike_interval: CCTE's Neural Network Formation Assay for Burst Interspike Interval, Shafer Lab (AID 2284044; active means hit-call score of the fitted dose curve at least 0.9, where 1 is the maximum; inactive means score below 0.9;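 further: mean spike spacing inside bursts as AUC over recordings on days 5 7 9 12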)
Outline: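 Mean interspike interval within single-electrode bursts, averaged over bursting electrodes, from rat cortical cultures on MEA plates recorded on days 5, 7, 9 and 12. Continuous compound exposure from plating; trapezoidal AUC fitted downward relative to DMSO.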

[12] = CCTE_Shafer_MEA_dev_burst_duration_mean: CCTE's Neural Network Formation Assay for Mean Burst Duration, Shafer Lab (AID 2284045; active means hit-call score of the fitted dose curve at least 0.9, where 1 is the maximum; inactive means score below 0.9)
Outline: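 Read-out: average first-to-last-spike interval within single-electrode bursts, averaged over bursting electrodes per well, then summarised as area under the curve across days 5, 7, 9 and 12. Developing rat cortical networks were exposed from day 0.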

[13] = CCTE_Shafer_MEA_dev_interburst_interval_mean: CCTE's Neural Network Formation Assay for Mean Interburst Interval, Shafer Lab (AID 2284046; active means hit-call score of the fitted dose curve at least 0.9, where 1 is the maximum; inactive means score below 0.9;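 further: well-mean interburst interval of bursting electrodes as AUC over four recording days; curve fitted for decrease in interburst interval relative to DMSO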)
Outline: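 Network formation assay in primary rat cortical cultures, exposed from DIV 0 to 12. Mean interburst interval per well, integrated as AUC over four recordings.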

[14] = CCTE_Shafer_MEA_dev_inter_network_spike_interval_mean: CCTE's Neural Network Formation Assay for Mean Inter-network Spike Interval, Shafer Lab (AID 2284047; active means hit-call score of the fitted dose curve at least 0.9, where 1 is the maximum; inactive means score below 0.9)
Outline: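 Compound was given at plating to primary rat cortical neurons and renewed with full medium changes on DIV 5 and 9. Extracellular activity was recorded on days 5, 7, 9, 12; AUC values were fitted for loss relative to DMSO control.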

[15] = CCTE_Shafer_MEA_dev_network_spike_number: CCTE's Neural Network Formation Assay for Number of Network Spikes, Shafer Lab (AID 2284048; active means hit-call score of the fitted dose curve at least 0.9, where 1 is the maximum; inactive means score below 0.9;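 further: synchronized bursts across electrodes counted on days 5 7 9 12 and integrated as AUC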)
Outline: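 Developing networks of primary rat cortical neurons are treated over 12 days starting at plating, with media and compound fully replaced on DIV 5 and 9. Network spike counts from four recording days are integrated as trapezoidal AUC.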

[16] = CCTE_Shafer_MEA_dev_network_spike_peak: CCTE's Neural Network Formation Assay for Mean Number of Electrodes in Network Spike, Shafer Lab (AID 2284049; active means hit-call score of the fitted dose curve at least 0.9, where 1 is the maximum; inactive means score below 0.9)
Outline: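 Rat cortical primary culture, 1.5 x 10^5 cells/well, 48-well MEA (16 electrodes/well). Dosing day 0 through DIV 12, full media/compound exchange DIV 5, 9. AxIS adaptive spike detection; AUC over days 5/7/9/12; loss-of-signal vs DMSO.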

[17] = CCTE_Shafer_MEA_dev_spike_duration_mean: CCTE's Neural Network Formation Assay for Mean Spike Duration, Shafer Lab (AID 2284051; active means hit-call score of the fitted dose curve at least 0.9, where 1 is the maximum; inactive means score below 0.9;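 further: mean network spike duration pooled as area under curve over DIV 5 to 12 recordings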)
Outline: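 With DMSO as baseline, loss of mean network spike duration was scored from extracellular recordings of rat cortical neurons on MEA plates. Exposure spanned plating to DIV 12; the four recording days were collapsed into one AUC value.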

[18] = CCTE_Shafer_MEA_dev_network_spike_duration_std: CCTE's Neural Network Formation Assay for Standard Deviation of Network Spike Duration, Shafer Lab (AID 2284052; active means hit-call score of the fitted dose curve at least 0.9, where 1 is the maximum; inactive means score below 0.9;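 further: area under curve of spike duration SD across recording days 5 to 12; hits are decreases in network spike duration SD versus DMSO vehicle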)
Outline: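 Developing networks of rat cortical neurons were exposed over twelve days in vitro on 48-well MEA plates. Trapezoidal AUC of recordings (DIV 5–12) was analysed for signal loss relative to DMSO vehicle.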

[19] = CCTE_Shafer_MEA_dev_per_network_spike_spike_number_mean: CCTE's Neural Network Formation Assay for Mean Number of Spikes in a Network Spike, Shafer Lab (AID 2284053; active means hit-call score of the fitted dose curve at least 0.9, where 1 is the maximum; inactive means score below 0.9)
Outline: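 First, rat cortical cells (1.5 x 10^5/well) were seeded onto MEA wells; second, dosing began at plating and was refreshed on DIV 5 and 9; finally, network-spike spike counts across DIV 5–12 were summarized as AUC.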

[20] = CCTE_Shafer_MEA_dev_per_network_spike_spike_percent: CCTE's Neural Network Formation Assay for Percent of Spikes in a Network Spike, Shafer Lab (AID 2284054; active means hit-call score of the fitted dose curve at least 0.9, where 1 is the maximum; inactive means score below 0.9)
Outline: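 Rat primary cortical cultures, 1.5 x 10^5 cells/well on MEA. Continuous compound exposure d0–12, medium/compound renewed DIV 5, 9. Network-spike spike % (0.05 s peak window), AUC over 4 recordings, DMSO baseline.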

[21] = CCTE_Shafer_MEA_dev_LDH: CCTE's Lactate Dehydrogenase Assay for Cytotoxicity in the Neural Network Formation Assay, Shafer Lab (AID 2284068);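 further: exposure for twelve days from plating with re-dosing on DIV 5 and 9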
Outline: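 Developing rat cortical networks on MEA plates are exposed to compound for 12 days from plating. LDH activity is measured spectrophotometrically, with DMSO as baseline.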

[22] = CCTE_Shafer_MEA_dev_correlation_coefficient_mean: CCTE's Neural Network Formation Assay for Mean Correlation Coefficient, Shafer Lab (AID 2284093; active means hit-call score of the fitted dose curve at least 0.9, where 1 is the maximum; inactive means score below 0.9)
Outline: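 Extracellular firing from rat cortical networks on 48-well MEAs, DMSO-referenced, negative fitting direction. Compound present from plating to DIV12; mean pairwise correlation per well integrated over DIV5–12 recordings by trapezoidal AUC.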

Measured: outcome

c1cc2c3c(c1)ccc1cccc(c13)C2
inactive: all assays above

CCN1CCc2nc(N)oc2CC1
inactive: [1] | [2] | [3] | [4] | [5]

Brc1cc2ccccc2c2ccccc12
inactive: [1] | [2] | [3] | [5]

CCC(CO)(CO)CO
inactive: [1] | [2] | [3] | [4]

CCCCOC(=O)CCS
inactive: [1] | [2] | [3] | [5]

COc1ccc(C=NNC(=O)c2ccncc2)c(C(=O)O)c1OC
inactive: [1] | [2] | [3] | [4] | [5]

CCN(CC)CCOC(=O)C1(c2ccccc2)CCCC1
inactive: [1] | [2] | [3] | [5]

CCc1ccc(CC)cc1
inactive: [1] | [2] | [3] | [4] | [5]

C#CCN[C@@H]1CCc2ccccc21
inactive: [1] | [2] | [3] | [5]

COc1ccc(C(=O)NCc2ccc(OCCN(C)C)cc2)cc1OC
inactive: [1] | [2] | [3] | [5]

O=c1c(O)c(O)c1=O
inactive: [1] | [2] | [3] | [4] | [5]

CCCCCCCCCCCCCCCCCl
inactive: [1] | [2] | [3] | [4] | [5]

NNc1nnc(NN)c2ccccc12
inactive: [1] | [2] | [3] | [4] | [5]

CCCCOC(=O)C(=O)Nc1cccc(-c2nn[nH]n2)c1
inactive: [1] | [2] | [4]

O=C(c1ccc2c(c1)C(=O)OC2=O)c1ccc2c(c1)C(=O)OC2=O
inactive: [1] | [2] | [3] | [5]

CCc1cccc(C)c1
inactive: [1] | [2] | [3] | [5]

CC(C)CCC[C@@H](C)[C@H]1CC[C@H]2[C@@H]3CC[C@@H]4C[C@H](O)CC[C@]4(C)[C@H]3CC[C@]12C
inactive: [1] | [2] | [3] | [4] | [5]
